# Data: PubChem BioAssay (NCATS)
# Several values for one entry are separate records, joined by “and”; a condition that tells them apart may be missing. Identical values can stand only once. Records with an inconclusive call do not appear. The source holds several records for some structures; these can differ, active in one and inactive in another. Activity calls are given as the source filed them. Unless noted, calls follow the shape of the dose curve; as a rule, active = well fitted curve in either direction with a large enough effect (not every such curve was filed as active); inconclusive = small, poorly fitted or top-dose-only effect, or another doubt; inactive = flat fitted curve, though single readings scatter.
# Columns and labels:
# [1] = AP1 Signaling Pathway (AID 357); conditions: ME-180 AP-1-bla reporter, EGF-induced, beta-lactamase ratio, 5 h; at 38 µM (top of the series) unless noted;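 also: ME-180 reporter cells stimulated with EGF at its EC50 level; % is scaled to controls: 0 for no effect and ±100 for the full control effect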
# Outline: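 In this screen, ME-180 cells in Opti-MEM with 0.5% dialyzed FBS received EC50 EGF and compound titrations for 5 h. AP-1 reporter beta-lactamase was detected via CCF4 ratio, giving AC50 for positive and negative modulators.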
# [2] = target: Cytochrome P450 1A2 (Homo sapiens) (UniProt P05177); test: p450-cyp1a2 (AID 410; calls by dose curve; also: potency is read from the fitted curve at half-maximal effect;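 as to activity change, negative = inhibition: -100% = full effect of reference inhibitor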)
# Outline: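 Inhibition was calculated relative to 57 uM furafylline (full inhibition). The reaction used human CYP1A2 at 20nM with Luciferin-ME at its Km, 100uM, driven by an NADPH-regenerating system for 60 min at room temperature.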
# [3] = NFAT Signaling Pathway (AID 444); conditions: Jurkat NFAT-bla M1, carbachol, beta-lactamase ratio, 5 h; at 38 µM (top of the series) unless noted;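 also: carbachol stimulus at about its EC50 of 1 µM final; % is scaled to controls: 0 for no effect and ±100 for the full control effect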
# Outline: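 Jurkat cells carrying an NFAT-driven β-lactamase reporter and co-transfected muscarinic M1 receptor were treated with compound plus carbachol (1 uM final, an EC50 level) for 5 h at 37 °C. CCF4 loading followed for 1 h at RT; 460/530 nm ratio gave %activity.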
# [4] = target: Glucocorticoid receptor (Homo sapiens) (UniProt P04150); test: GR-GFP Redistribution (AID 450;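 active = compounds whose dose series gives a full or clear partial fitted curve of increased nuclear translocation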; also: potency is read from the fitted curve at half-maximal effect); conditions: U2OS GR-GFP nuclear translocation, laser cytometry, 2 h
# [5] = target: Glucocorticoid receptor (Homo sapiens) (UniProt P04150); test: GR-EFC Redistribution (AID 451; calls by dose curve; also: potency is read from the fitted curve at half-maximal effect); conditions: CHO-K1 GR-EFC translocation, beta-gal luminescence, 2 h
# Outline: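 CHO-K1 cells stably expressing nuclear-localized β-gal enzyme acceptor and GR fused C-terminally to the enzyme donor fragment; ligand-driven nuclear translocation restores β-gal by complementation. Compounds titrated up to 46 uM final, 2 h at 37 °C; luminescence read.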
# [6] = Stat Signaling Pathway (AID 446); conditions: ME-180 SIE beta-lactamase reporter, IL-6 stimulated, 5 h; at 38 µM (top of the series) unless noted;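 also: ME-180 cervical cancer cells given 40 pM IL-6 alongside compound; SIE-controlled beta-lactamase reporter measured as 460/530 nm FRET emission ratio; % is scaled to controls: 0 for no effect and ±100 for the full control effect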
# Outline: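 ME-180 cells carrying a SIE-driven beta-lactamase reporter are stimulated with 40 pM IL-6 for 5 h at 37C in the presence of compound. The 460/530 nm FRET substrate ratio is read after 2.5 h at RT. Data are normalised to 300 pM IL-6 and to 125 nM JAK inhibitor controls.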
# [7] = target: Mitogen-activated protein kinase 10 (Mus musculus) (UniProt Q61831); test: JNK3 AlphaScreen Assay (AID 530);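 also: kinase came from lysate of stimulated human HepG2 cells; signal reports phosphorylation of biotinylated GST-cJun 1-79 at Ser73 with 10 µM ATP; % is scaled to controls: 0 for no effect and ±100 for the full control effect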
# Outline: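 JNK3 came from HepG2 lysates pre-activated with IL-1beta and TNF-alpha and phosphorylated biotinylated GST-cJun (1-79) at 10 uM ATP, pH 7.6, room temperature. Compounds were titrated. AlphaScreen signal used anti-phospho-cJun (Ser73) antibody.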
# Chain of Glucocorticoid receptor (Homo sapiens) (P04150 whole entry, looked up, the tested form may be a part): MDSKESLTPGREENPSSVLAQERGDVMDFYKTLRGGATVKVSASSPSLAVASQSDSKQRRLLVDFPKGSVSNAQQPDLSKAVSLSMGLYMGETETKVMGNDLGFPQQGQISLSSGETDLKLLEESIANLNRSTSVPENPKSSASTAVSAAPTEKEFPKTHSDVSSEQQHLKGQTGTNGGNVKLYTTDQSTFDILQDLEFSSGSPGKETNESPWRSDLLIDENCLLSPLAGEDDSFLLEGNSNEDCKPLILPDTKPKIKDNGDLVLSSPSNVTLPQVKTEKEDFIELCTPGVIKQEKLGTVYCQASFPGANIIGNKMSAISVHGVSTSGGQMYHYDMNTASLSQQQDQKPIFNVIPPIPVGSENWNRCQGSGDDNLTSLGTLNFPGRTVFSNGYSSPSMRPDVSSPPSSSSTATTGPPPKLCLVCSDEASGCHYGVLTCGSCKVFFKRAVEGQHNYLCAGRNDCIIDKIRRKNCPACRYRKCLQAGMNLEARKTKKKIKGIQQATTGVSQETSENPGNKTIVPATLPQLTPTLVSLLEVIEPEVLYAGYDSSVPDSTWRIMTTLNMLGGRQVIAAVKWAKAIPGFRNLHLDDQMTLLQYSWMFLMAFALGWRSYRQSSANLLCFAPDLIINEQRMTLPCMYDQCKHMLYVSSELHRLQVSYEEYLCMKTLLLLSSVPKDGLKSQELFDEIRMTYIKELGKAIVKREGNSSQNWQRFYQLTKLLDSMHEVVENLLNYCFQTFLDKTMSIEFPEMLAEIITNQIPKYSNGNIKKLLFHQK
# Chain of Cytochrome P450 1A2 (Homo sapiens) (P05177 whole entry, looked up): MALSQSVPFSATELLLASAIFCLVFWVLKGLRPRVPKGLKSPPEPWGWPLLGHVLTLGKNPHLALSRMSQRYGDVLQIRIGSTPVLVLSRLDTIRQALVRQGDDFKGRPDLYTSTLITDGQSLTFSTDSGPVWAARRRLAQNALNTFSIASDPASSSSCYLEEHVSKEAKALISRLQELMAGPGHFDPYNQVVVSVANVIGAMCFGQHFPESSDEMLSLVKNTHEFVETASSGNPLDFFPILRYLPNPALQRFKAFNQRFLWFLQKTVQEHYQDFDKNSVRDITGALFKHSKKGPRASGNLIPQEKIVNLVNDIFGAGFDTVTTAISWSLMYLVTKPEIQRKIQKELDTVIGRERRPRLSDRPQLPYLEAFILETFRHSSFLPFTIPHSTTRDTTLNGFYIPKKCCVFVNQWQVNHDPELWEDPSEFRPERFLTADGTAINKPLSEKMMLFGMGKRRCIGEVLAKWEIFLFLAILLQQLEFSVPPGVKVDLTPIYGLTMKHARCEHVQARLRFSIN
Structure (SMILES),"activity change, negative = inhibition [1]",Potency [2],"activity change, negative = inhibition [3]",Potency [4],Potency [5],"activity, negative = inhibition [6]",outcome [7]
NC(=O)CNCCC(c1ccccc1)c1ccccc1,-7.75% (inactive),inactive,1.39% (inactive),> 46 µM (inactive),> 46 µM (inactive),,
Cn1ccnc1,-6.19% (inactive),inactive,-1.47% (inactive),> 46 µM (inactive),> 46 µM (inactive),8.3% (inactive),inactive
CNC(=O)c1cc2c(cn1)[nH]c1ccccc12,0.843% (inactive),794 nM (active) and 50.1 nM (active),-1.62% (inactive),> 46 µM (inactive),> 46 µM (inactive),31.1% (inactive),inactive
CCCn1c(=O)c2c(ncn2C)n(CCC)c1=O,2.31% (inactive),7.94 µM (active),0.366% (inactive),,> 46 µM (inactive),28.8% (inactive),
CCCCCCC/C=C\CCCCCCCCC(=O)O,12.5% (inactive),31.6 µM (active),-3.56% (inactive),> 46 µM (inactive),> 46 µM (inactive),-1.08% (inactive),inactive
CN[C@H](CC(=O)O)C(=O)O,-0.55% (inactive),inactive,0.454% (inactive),> 46 µM (inactive),> 46 µM (inactive),2.84% (inactive),inactive
NC(N)=NC(N)=Nc1ccccc1,-6.28% (inactive),inactive and 31.6 µM (active),7.27% (inactive),> 46 µM (inactive),> 46 µM (inactive),-15.1% (inactive),inactive
COc1ccc2c(c1)c(CC(=O)O)c(C)n2C(=O)c1ccccc1,1.55% (inactive),12.6 µM (active),-0.217% (inactive),> 46 µM (inactive),> 46 µM (inactive),-19% (inactive),inactive
Cc1nc(N=Nc2ccc(S(=O)(=O)O)cc2S(=O)(=O)O)c(COP(=O)(O)O)c(C=O)c1O,-10.9% (inactive),inactive,2.46% (inactive),> 46 µM (inactive),> 46 µM (inactive),5.69% (inactive),inactive
